Measurements published in ChEMBL document CHEMBL1961873, “Compounds: GSK PKIS; Assays: Nanosyn kinase panel” (2012).

Experiments:
[1] = molecular target: T1, Serine/threonine-protein kinase D2 (Homo sapiens) (UniProt Q9BZL6); conditions: at 1 µM;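 also: mean value of PRKD2 inhibition, from the GSK PKIS screening panel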
T1 sequence (whole entry): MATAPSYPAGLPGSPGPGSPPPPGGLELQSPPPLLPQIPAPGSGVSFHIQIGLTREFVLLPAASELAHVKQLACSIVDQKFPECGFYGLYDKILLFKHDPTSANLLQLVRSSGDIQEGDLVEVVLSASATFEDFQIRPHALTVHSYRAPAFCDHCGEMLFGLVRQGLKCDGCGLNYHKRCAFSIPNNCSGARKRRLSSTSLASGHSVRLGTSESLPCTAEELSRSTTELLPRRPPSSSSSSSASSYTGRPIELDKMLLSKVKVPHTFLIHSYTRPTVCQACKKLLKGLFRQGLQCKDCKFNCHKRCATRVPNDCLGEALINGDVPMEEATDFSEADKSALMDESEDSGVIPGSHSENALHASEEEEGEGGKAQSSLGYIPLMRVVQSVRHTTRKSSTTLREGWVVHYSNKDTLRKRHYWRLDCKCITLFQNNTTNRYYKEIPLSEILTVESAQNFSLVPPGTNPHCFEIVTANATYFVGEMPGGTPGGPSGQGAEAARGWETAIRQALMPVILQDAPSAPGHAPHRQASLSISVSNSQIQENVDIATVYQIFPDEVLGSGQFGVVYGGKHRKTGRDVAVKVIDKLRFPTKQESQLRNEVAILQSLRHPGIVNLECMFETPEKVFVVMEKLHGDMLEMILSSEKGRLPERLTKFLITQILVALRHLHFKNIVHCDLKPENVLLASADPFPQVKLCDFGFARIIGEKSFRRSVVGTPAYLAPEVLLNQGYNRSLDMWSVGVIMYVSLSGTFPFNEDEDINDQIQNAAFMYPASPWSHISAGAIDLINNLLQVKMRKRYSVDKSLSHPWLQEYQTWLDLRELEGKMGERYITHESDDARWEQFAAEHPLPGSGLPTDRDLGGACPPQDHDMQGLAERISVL

[2] = molecular target: T2, Serine/threonine-protein kinase D3 (Homo sapiens) (UniProt O94806); conditions: at 0.1 µM
T2 sequence (whole entry): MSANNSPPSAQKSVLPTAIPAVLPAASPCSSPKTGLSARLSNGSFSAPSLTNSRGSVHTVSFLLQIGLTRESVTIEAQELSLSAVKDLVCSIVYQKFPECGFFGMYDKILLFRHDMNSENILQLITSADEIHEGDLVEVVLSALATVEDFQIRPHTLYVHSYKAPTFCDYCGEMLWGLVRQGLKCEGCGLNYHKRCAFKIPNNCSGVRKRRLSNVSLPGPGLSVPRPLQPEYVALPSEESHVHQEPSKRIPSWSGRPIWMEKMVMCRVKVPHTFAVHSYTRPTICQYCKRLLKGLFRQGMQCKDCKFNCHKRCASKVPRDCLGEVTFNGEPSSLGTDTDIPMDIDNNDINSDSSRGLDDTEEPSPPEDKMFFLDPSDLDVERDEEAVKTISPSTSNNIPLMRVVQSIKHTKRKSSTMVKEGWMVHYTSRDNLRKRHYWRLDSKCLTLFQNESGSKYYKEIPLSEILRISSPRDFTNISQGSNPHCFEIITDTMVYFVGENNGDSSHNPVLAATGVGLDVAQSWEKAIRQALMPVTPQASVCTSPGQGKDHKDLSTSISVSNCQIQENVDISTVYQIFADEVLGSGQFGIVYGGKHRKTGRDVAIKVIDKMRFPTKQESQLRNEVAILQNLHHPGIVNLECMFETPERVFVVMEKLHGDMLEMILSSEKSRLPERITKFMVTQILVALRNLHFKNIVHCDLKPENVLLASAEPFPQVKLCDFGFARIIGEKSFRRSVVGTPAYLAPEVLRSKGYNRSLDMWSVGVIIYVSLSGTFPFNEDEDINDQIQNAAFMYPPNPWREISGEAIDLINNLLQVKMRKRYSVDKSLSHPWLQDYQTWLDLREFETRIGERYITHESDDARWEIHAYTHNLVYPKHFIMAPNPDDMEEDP

[3] = molecular target: T2, Serine/threonine-protein kinase D3 (Homo sapiens); conditions: at 1 µM
[4] = molecular target: T3, cGMP-dependent protein kinase 1 (Homo sapiens) (UniProt Q13976); conditions: at 0.1 µM
T3 sequence (whole entry): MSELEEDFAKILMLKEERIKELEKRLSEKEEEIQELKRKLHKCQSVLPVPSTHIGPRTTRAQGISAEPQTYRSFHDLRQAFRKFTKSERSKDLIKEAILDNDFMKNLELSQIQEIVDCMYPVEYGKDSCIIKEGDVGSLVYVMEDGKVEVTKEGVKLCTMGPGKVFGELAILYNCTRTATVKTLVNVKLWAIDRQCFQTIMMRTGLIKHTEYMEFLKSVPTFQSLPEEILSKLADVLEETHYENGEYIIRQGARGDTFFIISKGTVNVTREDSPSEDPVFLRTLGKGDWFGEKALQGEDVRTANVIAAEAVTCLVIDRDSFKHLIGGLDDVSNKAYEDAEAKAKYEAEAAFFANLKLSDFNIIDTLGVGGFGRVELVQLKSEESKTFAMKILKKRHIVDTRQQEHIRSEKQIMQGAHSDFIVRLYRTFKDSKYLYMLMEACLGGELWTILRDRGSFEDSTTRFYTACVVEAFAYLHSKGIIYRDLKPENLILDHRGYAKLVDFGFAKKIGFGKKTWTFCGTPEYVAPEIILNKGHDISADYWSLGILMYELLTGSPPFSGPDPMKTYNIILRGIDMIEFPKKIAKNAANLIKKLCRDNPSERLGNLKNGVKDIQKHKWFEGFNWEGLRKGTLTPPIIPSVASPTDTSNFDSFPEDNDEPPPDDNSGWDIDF

[5] = molecular target: T3, cGMP-dependent protein kinase 1 (Homo sapiens); conditions: at 1 µM
[6] = molecular target: T4, cGMP-dependent protein kinase 2 (Homo sapiens) (UniProt Q13237); conditions: at 0.1 µM
T4 sequence (whole entry): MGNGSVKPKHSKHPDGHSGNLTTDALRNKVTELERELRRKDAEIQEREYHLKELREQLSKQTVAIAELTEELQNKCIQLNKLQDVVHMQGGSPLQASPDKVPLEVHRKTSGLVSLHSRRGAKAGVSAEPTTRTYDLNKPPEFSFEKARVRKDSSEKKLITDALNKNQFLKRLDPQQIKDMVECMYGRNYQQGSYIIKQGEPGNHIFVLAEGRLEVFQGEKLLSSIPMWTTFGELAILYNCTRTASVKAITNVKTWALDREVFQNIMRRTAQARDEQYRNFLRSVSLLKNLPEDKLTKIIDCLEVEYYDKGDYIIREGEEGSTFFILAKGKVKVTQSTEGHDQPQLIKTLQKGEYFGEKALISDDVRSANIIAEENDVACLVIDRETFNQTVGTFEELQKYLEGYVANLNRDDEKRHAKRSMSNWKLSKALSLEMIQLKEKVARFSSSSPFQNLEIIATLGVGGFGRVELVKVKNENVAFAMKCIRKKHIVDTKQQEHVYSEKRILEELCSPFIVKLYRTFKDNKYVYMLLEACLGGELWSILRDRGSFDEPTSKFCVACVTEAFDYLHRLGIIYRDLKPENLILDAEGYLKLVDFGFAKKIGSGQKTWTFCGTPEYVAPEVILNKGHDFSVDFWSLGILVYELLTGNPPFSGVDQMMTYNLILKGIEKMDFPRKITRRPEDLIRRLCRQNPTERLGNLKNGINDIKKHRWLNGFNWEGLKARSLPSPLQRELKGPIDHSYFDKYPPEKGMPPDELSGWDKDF

[7] = molecular target: T4, cGMP-dependent protein kinase 2 (Homo sapiens); conditions: at 1 µM
[8] = molecular target: T5, cAMP-dependent protein kinase catalytic subunit PRKX (Homo sapiens) (UniProt P51817); conditions: at 0.1 µM
T5 sequence (whole entry): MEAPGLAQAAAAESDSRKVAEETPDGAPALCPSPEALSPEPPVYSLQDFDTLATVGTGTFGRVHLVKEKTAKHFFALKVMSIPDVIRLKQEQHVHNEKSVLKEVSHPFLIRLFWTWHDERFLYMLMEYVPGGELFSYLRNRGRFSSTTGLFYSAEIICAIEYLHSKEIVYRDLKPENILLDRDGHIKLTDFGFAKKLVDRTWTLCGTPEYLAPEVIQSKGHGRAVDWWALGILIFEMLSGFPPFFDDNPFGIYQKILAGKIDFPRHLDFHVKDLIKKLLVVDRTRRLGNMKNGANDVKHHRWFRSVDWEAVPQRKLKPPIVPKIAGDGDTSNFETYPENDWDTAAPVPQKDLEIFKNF

[9] = molecular target: T5, cAMP-dependent protein kinase catalytic subunit PRKX (Homo sapiens); conditions: at 1 µM
[10] = molecular target: Rho-associated protein kinase 1 (Homo sapiens) (UniProt Q13464); conditions: at 0.1 µM
Sequence of Rho-associated protein kinase 1 (Homo sapiens) (Q13464 2-1354 limits assumed): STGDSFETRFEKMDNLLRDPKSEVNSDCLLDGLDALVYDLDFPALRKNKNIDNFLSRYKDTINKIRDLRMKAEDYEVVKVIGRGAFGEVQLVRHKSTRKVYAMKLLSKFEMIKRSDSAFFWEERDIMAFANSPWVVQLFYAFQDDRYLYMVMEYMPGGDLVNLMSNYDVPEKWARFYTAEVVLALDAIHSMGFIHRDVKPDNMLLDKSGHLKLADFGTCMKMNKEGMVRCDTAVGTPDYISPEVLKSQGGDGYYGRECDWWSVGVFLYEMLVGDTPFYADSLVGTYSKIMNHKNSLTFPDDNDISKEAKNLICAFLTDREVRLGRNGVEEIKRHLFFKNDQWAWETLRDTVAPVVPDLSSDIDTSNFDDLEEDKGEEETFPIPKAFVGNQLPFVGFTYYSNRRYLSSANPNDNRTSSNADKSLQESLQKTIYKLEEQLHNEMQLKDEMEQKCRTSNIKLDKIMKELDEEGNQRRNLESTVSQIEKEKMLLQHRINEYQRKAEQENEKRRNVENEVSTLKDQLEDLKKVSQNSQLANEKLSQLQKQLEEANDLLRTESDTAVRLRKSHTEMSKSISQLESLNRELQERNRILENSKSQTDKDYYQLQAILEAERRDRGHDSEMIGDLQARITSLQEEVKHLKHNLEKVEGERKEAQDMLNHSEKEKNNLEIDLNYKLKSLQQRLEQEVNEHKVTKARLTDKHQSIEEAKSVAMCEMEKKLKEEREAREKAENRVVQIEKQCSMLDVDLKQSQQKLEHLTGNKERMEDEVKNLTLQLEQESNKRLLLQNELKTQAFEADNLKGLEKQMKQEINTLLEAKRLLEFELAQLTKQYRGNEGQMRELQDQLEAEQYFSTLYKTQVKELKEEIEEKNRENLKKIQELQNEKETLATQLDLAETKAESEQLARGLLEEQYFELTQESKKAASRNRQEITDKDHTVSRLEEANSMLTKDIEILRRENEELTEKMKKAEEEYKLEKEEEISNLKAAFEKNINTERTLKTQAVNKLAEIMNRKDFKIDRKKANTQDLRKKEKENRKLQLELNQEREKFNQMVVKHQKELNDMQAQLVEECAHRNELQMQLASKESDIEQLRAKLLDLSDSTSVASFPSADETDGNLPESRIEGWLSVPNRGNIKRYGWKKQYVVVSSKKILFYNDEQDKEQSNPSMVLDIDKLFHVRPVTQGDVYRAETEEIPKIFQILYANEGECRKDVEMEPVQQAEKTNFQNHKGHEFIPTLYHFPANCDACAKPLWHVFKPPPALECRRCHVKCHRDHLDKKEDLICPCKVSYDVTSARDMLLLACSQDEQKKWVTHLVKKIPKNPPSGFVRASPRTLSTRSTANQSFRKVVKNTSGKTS

[11] = molecular target: Rho-associated protein kinase 1 (Homo sapiens) (UniProt Q13464); conditions: at 1 µM
[12] = molecular target: Rho-associated protein kinase 2 (Homo sapiens) (UniProt O75116); conditions: at 0.1 µM
Sequence of Rho-associated protein kinase 2 (Homo sapiens) (O75116 whole entry, looked up): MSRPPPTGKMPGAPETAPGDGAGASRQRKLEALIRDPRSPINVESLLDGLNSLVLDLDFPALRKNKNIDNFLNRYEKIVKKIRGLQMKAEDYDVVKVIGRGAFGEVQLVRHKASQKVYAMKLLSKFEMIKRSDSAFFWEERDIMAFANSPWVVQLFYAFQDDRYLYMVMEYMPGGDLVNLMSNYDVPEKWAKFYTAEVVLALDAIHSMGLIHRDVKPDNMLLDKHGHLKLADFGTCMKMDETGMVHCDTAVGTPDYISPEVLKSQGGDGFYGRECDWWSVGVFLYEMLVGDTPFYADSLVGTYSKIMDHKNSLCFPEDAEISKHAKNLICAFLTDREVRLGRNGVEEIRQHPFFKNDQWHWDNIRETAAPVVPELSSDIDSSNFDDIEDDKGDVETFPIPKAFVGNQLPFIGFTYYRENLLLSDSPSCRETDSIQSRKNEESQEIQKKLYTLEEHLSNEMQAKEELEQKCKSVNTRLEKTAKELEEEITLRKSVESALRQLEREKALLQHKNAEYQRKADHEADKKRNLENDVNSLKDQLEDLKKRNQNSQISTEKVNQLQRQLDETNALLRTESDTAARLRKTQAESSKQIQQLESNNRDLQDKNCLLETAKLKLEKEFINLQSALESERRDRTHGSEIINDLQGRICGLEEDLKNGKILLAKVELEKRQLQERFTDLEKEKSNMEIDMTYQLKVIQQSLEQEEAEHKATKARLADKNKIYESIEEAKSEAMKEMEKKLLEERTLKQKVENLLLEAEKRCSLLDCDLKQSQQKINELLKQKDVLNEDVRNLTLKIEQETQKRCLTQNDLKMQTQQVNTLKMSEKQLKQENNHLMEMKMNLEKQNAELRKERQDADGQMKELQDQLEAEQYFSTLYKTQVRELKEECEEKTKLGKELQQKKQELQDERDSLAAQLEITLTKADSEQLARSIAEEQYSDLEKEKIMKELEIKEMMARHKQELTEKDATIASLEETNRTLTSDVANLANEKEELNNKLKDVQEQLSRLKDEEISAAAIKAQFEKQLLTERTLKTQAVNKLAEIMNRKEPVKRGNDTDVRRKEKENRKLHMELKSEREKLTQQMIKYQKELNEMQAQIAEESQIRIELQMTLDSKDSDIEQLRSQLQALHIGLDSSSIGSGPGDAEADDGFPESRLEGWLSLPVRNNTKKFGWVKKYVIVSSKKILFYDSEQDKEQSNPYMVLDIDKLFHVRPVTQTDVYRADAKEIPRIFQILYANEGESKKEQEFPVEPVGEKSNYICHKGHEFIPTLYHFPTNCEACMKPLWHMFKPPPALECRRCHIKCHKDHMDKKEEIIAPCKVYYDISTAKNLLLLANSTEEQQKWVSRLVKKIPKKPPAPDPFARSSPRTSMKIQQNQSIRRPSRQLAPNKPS

[13] = molecular target: Rho-associated protein kinase 2 (Homo sapiens) (UniProt O75116); conditions: at 1 µM
[14] = molecular target: Ribosomal protein S6 kinase alpha-1 (Homo sapiens) (UniProt Q15418); conditions: at 0.1 µM
Sequence of Ribosomal protein S6 kinase alpha-1 (Homo sapiens) (Q15418 whole entry): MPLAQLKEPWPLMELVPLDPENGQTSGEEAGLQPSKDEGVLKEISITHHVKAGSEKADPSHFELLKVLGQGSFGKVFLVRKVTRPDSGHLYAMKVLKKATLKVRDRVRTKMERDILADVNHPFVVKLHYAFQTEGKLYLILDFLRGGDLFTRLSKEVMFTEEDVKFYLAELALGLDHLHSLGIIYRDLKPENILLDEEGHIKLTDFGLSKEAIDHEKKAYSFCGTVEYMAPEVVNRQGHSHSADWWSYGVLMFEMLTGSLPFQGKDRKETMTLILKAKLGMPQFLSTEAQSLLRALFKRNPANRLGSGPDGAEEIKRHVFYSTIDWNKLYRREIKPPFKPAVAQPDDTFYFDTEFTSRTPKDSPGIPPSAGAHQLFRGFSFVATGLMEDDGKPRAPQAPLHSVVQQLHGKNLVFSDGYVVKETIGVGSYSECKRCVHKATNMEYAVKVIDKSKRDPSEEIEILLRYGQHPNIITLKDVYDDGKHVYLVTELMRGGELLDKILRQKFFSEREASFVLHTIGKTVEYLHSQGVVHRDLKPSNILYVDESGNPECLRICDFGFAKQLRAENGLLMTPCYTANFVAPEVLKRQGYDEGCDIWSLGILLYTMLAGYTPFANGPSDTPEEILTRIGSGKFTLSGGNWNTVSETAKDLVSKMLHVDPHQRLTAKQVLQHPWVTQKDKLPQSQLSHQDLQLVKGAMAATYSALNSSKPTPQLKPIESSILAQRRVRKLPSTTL

[15] = molecular target: Ribosomal protein S6 kinase alpha-1 (Homo sapiens) (UniProt Q15418); conditions: at 1 µM
[16] = molecular target: Ribosomal protein S6 kinase alpha-3 (Homo sapiens) (UniProt P51812); conditions: at 0.1 µM
Sequence of Ribosomal protein S6 kinase alpha-3 (Homo sapiens) (P51812 whole entry): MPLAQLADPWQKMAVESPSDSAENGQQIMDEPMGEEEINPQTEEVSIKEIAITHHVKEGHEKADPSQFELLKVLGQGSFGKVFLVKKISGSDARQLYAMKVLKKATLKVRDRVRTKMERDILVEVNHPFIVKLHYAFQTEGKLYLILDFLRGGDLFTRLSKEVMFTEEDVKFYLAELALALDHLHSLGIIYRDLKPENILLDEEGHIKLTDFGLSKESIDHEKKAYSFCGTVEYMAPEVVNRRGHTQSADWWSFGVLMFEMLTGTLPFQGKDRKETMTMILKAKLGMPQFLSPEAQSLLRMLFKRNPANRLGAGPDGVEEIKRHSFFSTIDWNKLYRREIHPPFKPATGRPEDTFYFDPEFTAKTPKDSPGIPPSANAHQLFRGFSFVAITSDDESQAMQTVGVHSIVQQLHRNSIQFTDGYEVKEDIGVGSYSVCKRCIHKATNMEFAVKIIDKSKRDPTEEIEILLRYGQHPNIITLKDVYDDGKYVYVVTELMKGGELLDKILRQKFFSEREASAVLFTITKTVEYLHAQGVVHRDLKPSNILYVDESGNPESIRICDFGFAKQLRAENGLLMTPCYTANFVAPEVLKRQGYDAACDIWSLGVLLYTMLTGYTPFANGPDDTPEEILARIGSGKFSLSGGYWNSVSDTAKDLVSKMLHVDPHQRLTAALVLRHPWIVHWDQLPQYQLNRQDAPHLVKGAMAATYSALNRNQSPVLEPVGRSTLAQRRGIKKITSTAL

[17] = molecular target: Ribosomal protein S6 kinase alpha-3 (Homo sapiens) (UniProt P51812); conditions: at 1 µM
[18] = molecular target: Ribosomal protein S6 kinase alpha-2 (Homo sapiens) (UniProt Q15349); conditions: at 0.1 µM
Sequence of Ribosomal protein S6 kinase alpha-2 (Homo sapiens) (Q15349 whole entry): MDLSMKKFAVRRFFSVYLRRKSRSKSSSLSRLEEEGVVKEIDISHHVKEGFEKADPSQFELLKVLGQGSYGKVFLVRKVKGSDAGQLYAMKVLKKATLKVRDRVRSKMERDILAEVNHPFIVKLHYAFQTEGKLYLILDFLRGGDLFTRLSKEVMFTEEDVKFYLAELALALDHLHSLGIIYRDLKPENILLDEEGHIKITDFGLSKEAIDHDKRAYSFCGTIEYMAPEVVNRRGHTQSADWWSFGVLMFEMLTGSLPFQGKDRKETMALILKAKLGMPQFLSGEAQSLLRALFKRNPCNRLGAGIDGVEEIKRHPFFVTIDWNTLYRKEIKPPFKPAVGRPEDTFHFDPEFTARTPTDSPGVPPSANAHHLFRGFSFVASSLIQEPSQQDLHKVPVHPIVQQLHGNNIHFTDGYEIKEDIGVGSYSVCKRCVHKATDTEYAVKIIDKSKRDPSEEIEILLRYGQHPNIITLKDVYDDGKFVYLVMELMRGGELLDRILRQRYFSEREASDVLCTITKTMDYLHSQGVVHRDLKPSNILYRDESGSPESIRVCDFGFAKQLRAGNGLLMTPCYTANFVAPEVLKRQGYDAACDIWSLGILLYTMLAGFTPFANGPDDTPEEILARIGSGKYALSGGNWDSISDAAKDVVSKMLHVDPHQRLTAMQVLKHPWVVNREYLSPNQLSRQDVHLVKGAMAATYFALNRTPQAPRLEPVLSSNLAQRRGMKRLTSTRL

[19] = molecular target: Ribosomal protein S6 kinase alpha-2 (Homo sapiens) (UniProt Q15349); conditions: at 1 µM
[20] = molecular target: Ribosomal protein S6 kinase alpha-6 (Homo sapiens) (UniProt Q9UK32); conditions: at 0.1 µM;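 also: reported value is the mean inhibition of RSK4, from the GSK PKIS kinase inhibitor screen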

SMILES | inhibition [1] [%] | inhibition [2] [%] | inhibition [3] [%] | inhibition [4] [%] | inhibition [5] [%] | inhibition [6] [%] | inhibition [7] [%] | inhibition [8] [%] | inhibition [9] [%] | inhibition [10] [%] | inhibition [11] [%] | inhibition [12] [%] | inhibition [13] [%] | inhibition [14] [%] | inhibition [15] [%] | inhibition [16] [%] | inhibition [17] [%] | inhibition [18] [%] | inhibition [19] [%] | inhibition [20] [%]
CN1CCC(n2cnc(-c3ccc(F)cc3)c2-c2ccnc(Nc3ccccc3)n2)CC1 | 46.5 | 6.42 | 43.5 | 1.69 | 3.29 | 0.99 | 5.8 | 1.37 | 1.71 | -0.46 | 0.32 | 0.82 | 3.27 | 1.76 | 4.83 | 1.15 | 3.9 | 2.93 | 2.91 | 3.17
CS(=O)(=O)CCNCc1ccc(-c2ccc3ncnc(Nc4ccc(OCc5ccccc5)c(C(F)(F)F)c4)c3c2)o1 | 2.47 | 4.3 | 4.39 | 2.93 | 0.85 | 1.82 | 0.3 | 2.36 | 2.08 | 10.3 | 2.14 | 2.7 | 2.3 | 0.89 | 1.86 | 1.54 | 1.72 | 2.31 | 2.74 | 0.89
COc1ccc(-c2nn3ncccc3c2-c2ccnc(Nc3ccc4c(c3)OCCO4)n2)cc1 | 9.73 | 2.09 | 8.59 | -0.47 | -2.7 | 0.2 | -1.06 | 0.59 | -0.08 | 0.43 | 0.84 | -0.09 | 1.51 | -0.25 | -1.03 | 0.04 | 0.87 | 1.27 | 0.17 | 0.7
CCNC(=O)O[C@H]1CN[C@H](C#Cc2cc3ncnc(Nc4ccc(OCc5cccc(F)c5)c(Cl)c4)c3s2)C1 | 3.71 | 2.4 | 3.78 | 2.33 | 3.36 | -0.03 | 2.81 | -0.14 | -0.33 | 0.96 | 1.95 | 2.86 | 0.32 | 1.32 | 0.05 | -0.04 | -1.01 | 1.63 | 0.86 | 1.4
NS(=O)(=O)c1ccc(N/N=C2\C(=O)Nc3ccc4ncccc4c32)cc1 | 55.7 | 8.6 | 51.4 | 4.46 | 22.6 | 9.97 | 46.1 | -0.15 | 2.43 | 7.13 | 38.4 | 15.9 | 60.3 | 6.2 | 30.6 | 7.41 | 39.4 | 15.9 | 61.7 | 13
Cc1cccc(Nc2ncc(-c3ccccc3)o2)c1 | 3.61 | 2.84 | 4.5 | 5.35 | 11.3 | 6.06 | 10.7 | 11.3 | 12 | 1.64 | 4.38 | 2.08 | 3.95 | 2.35 | 2.99 | 0.91 | 3.43 | 2.17 | 2.67 | 1.32
NS(=O)(=O)c1ccc(Nc2ncc(-c3ccccc3)o2)cc1 | 5.55 | 3.51 | 5.97 | 1.9 | 4.85 | 2.69 | 3.98 | 2.08 | 2.5 | 0.63 | 2.68 | 4.4 | 8.55 | 2.44 | 6.42 | 1.17 | 4.01 | 2.5 | 4.37 | 1.15
Nc1ncc(-c2cccc(S(N)(=O)=O)c2)c2scc(-c3ccc(F)c(Cl)c3)c12 | 43.8 | 6.03 | 33.1 | 1.07 | -0.14 | 2.34 | 1.46 | 1.86 | 1.14 | 1.03 | 1.47 | 2.98 | 2.92 | 2.93 | 6.15 | 2.5 | 2.98 | 3.17 | 2.68 | 2.34
CC(C)(CO)CNC(=O)c1ccc2c(c1)/C(=N/Nc1ccc(S(N)(=O)=O)cc1)C(=O)N2 | 11.8 | 0.07 | 9.82 | 0.66 | 11.8 | 2.6 | 22 | 0.91 | 3.07 | 0.33 | 5.01 | 0.95 | 10.3 | 0.63 | 3.49 | 0.73 | 4.41 | 0.48 | 6.29 | 1.62
COc1ccc2[nH]c3c4[nH]c5ccc(OC)cc5c4c4c(c3c2c1)C(=O)NC4=O | 45.9 | 5.31 | 14.4 | 6.13 | 35 | 69.5 | 72.5 | 9.07 | 46 | 1.15 | 7.02 | 6.62 | 16.6 | 53.9 | 82 | 44.9 | 80.1 | 73.5 | 92.4 | 58.2
